An excerpt weighted towards active compounds, which were near 20% of everything screened.
CHX counter – Cycloheximide Counterscreen for Small Molecule Inhibitors of Shiga Toxin | cell reporter, cycloheximide protein synthesis inhibition counterscreen | max response, % | 300,000 tested, 12% active | AID 2314, 2010; in the data active means max response mostly above about 13%, no sharp cut-off; inactive means mostly below about 14%; further: read at 38.3 µM for the half of the compounds with a filed dose
Pf growth 96h – Primary qHTS for delayed death inhibitors of the malarial parasite plastid, 96 hour incubation; Potency, µM (highest dose often 28.7 µM), most hits filed as inhibitors; 320,000 tested, 6.9% active; P. falciparum luciferase reporter growth, 96 h
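Erythrocytes infected with luciferase-expressing P. falciparum were dispensed at 2% hematocrit and 0.05% parasitemia (final), then incubated with compounds 96 hours at 37 C in 5% CO2. Luminescence after detection reagent addition reported growth.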
Shiga inhibitor – A qHTS for Small Molecule Inhibitors of Shiga Toxin; Vero cells, Shiga toxin protein synthesis inhibition reporter; inhibition, % at 38.7 µM; 290,000 tested, 9.2% active; AID 2315, 2010; in the data active means inhibition mostly above about 28%, no sharp cut-off; inactive means mostly below about 43%
HCMV inh – qHTS Assay for inhibitors of the human cytomegalovirus (HCMV); HFF cells, HCMV-luciferase reporter, 72 h; hits give low values; activity change, negative = inhibition, % at 57.5 µM; AID 1259415, 2018; 410,000 tested, 4.5% active; in the data active means activity change below about -60%; inconclusive means no clear call, values can overlap the other calls; inactive means above about -39%
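HFF cells seeded 16 h at 37C, treated with compounds, infected with luciferase-reporter HCMV at MOI 1 PFU/cell; luciferase read at 72 h post infection, normalized to buffer-only and Salinomycin controls.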
Pf growth 48h – Primary qHTS for delayed death inhibitors of the malarial parasite plastid, 48 hour incubation | P. falciparum luciferase growth in erythrocytes, 48 h | Potency, µM (titrated, usually from 28.7 µM), hits mostly inhibitors | 310,000 tested, 5.9% active | AID 504832, 2011
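Compounds are pin-transferred into medium, infected erythrocytes (2% hematocrit, 0.1% parasitemia final) are added, and plates sit one parasite generation at 37 C in 5% CO2. Detection reagent is then added and luminescence measured.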
Large screens that a line does not name were inactive. Unless noted, the call rests on the fitted dose curve; in most records, active means well fitted inhibition curve with a large enough effect; inconclusive means small, poorly fitted or top-dose-only effect, or another doubt; inactive means no such curve, though single readings can be large or run the other way.

COC(=O)[C@]1(C)N[C@H](c2ccc(-c3ccccc3)cc2)[C@@H]2C(=O)N(C)C(=O)[C@@H]21	Pf growth 96h inconclusive, Pf growth 48h inconclusive (no result: CHX counter, Shiga inhibitor)
Cc1ccc(Cl)cc1NC(=S)N(CCCN1CCOCC1)Cc1ccccn1	none
Cc1ccc(O)c(-n2nc3ccccc3n2)c1	CHX counter 44, Pf growth 96h inconclusive, Shiga inhibitor 90
COc1ccc(C(=O)N2CCc3cc(OC)c(OC)cc3C2c2cccc([N+](=O)[O-])c2)cc1OC (centres undefined)	Pf growth 96h inconclusive, Pf growth 48h 13µM
Cc1cc(C)n(-c2nc3ccccc3nc2N2CCCC2)n1	none (no result: Pf growth 48h)
CSc1ccccc1NC(=O)CO/N=C(\C)c1cc2ccccc2o1	CHX counter 18, HCMV inh inconclusive
O=c1[nH]c(CN2CCCCC2)ccc1O	none (no result: CHX counter, Pf growth 96h, Shiga inhibitor, Pf growth 48h)
CC1CCCN(S(=O)(=O)c2cc(C(=O)NCc3ccco3)ccc2Cl)C1 (centres undefined)	none (no result: CHX counter, Pf growth 96h, Shiga inhibitor, Pf growth 48h)
CCC(=O)Nc1ccc(NC(=O)CCc2ccccc2)cn1	Pf growth 96h inconclusive (no result: Shiga inhibitor)
Cc1cccc(NC2=C(NC(=O)c3ccccc3)C(=O)c3ccccc3C2=O)c1	CHX counter 14, Pf growth 96h inconclusive, Pf growth 48h 0.47µM
O=C(N=Nc1c(O)[nH]c2ccccc12)c1ccc2c(c1)OCO2	CHX counter 26.7
CCn1nc(C)c(C(=O)Nc2cc(Oc3cc(C)cc(C)c3)cc([N+](=O)[O-])c2)c1C	Pf growth 96h 12µM, Pf growth 48h inconclusive
O=C(NC1CC(=O)N(c2cccc(F)c2)C1)c1cccs1 (centres undefined)	none (no result: CHX counter, Pf growth 96h, Shiga inhibitor, Pf growth 48h)
S=C(N/N=C/c1ccc(Br)cc1)N1CCCCC1	CHX counter 40.0, Shiga inhibitor 63.5, Pf growth 48h inconclusive
CCOc1ccc(N(CC(=O)NCc2ccco2)S(=O)(=O)c2ccc(OC)c(OC)c2)cc1	Pf growth 48h 11.7µM
CCN(CC)S(=O)(=O)c1ccc(N2CCCC2)c(NC(=O)c2ccc(OC)cc2OC)c1	Pf growth 96h inconclusive, Pf growth 48h 13.1µM
Cc1ccc(-c2nc3cc(C)c(Br)c(C)n3c2Cc2ccccc2)cc1	none (no result: CHX counter, Pf growth 96h, Shiga inhibitor, Pf growth 48h)
O=C(c1cccnc1Cl)N(Cc1ccccc1)Cc1ccccc1	none
O=c1[nH]c(SCc2ccc(Cl)cc2)nc2ccsc12	CHX counter 44, Shiga inhibitor 62
Cc1sc(NC(=S)NC(=O)C2CCCCC2)c(C(N)=O)c1C	none
CCN(CC)c1cc(C)c2cc(NC(=O)c3cccs3)ccc2n1	CHX counter 23, Pf growth 96h inconclusive, HCMV inh inconclusive, Pf growth 48h inconclusive
Cc1cccc(OCC(=O)NCC(=O)N/N=C/c2ccccc2)c1	none
CCn1ccc2cc(S(=O)(=O)N3CCC(C(=O)NCc4ccc(OC)cc4)CC3)ccc21	none (no result: CHX counter, Pf growth 96h, Shiga inhibitor, Pf growth 48h)
CC(=O)n1c2ccccc2c2nc3ccccc3nc21	CHX counter 26, Pf growth 96h 2.6µM (no result: Shiga inhibitor, HCMV inh)
Cn1c(SCC(=O)N2CCCC2)nc2c(c1=O)SCC2	none (no result: CHX counter, Pf growth 96h, Shiga inhibitor, Pf growth 48h)
Cc1nc(NC(=S)NC(=O)c2cccs2)ccc1Br	CHX counter 31, Pf growth 96h inconclusive, Shiga inhibitor 32
OCCNc1nc2ccccc2n1CCN1CCCCC1	none
Cc1c(CC(=O)NCc2ccccc2)c(=O)oc2c(C)c(O)ccc12	none (no result: CHX counter, Pf growth 96h, Shiga inhibitor, Pf growth 48h)
Cc1csc(CN(C)C(=O)c2cn(Cc3cccc4ccccc34)nn2)n1	Shiga inhibitor 35.8
CCNS(=O)(=O)c1ccc(CCC(=O)NCc2ccc3c(c2)OCO3)cc1	Pf growth 96h 0.415µM
COC(=O)CCCC1=CC2=CC(=O)C(C)(OC(=O)c3cccs3)C(=O)C2=CN1CCN1CCOCC1 (centres undefined)	Pf growth 96h inconclusive, Pf growth 48h inconclusive
CN1CCN(C(=O)c2ccc3c(=O)n(Cc4ccco4)c(=S)[nH]c3c2)CC1	Pf growth 96h inconclusive (no result: Pf growth 48h)
COc1ccc(NS(=O)(=O)c2cccc(C(=O)N/N=C/c3ccc4c(c3)OCCO4)c2)cc1	none
Cc1ccc(N=Nc2ccc(C)cc2NC(=O)Nc2ccccc2F)cc1	CHX counter 46.2, Pf growth 96h inconclusive, HCMV inh -67.1, Pf growth 48h inconclusive
CC1=NN(C(N)=S)C(=O)C1N=Nc1ccc(F)cc1 (centres undefined)	CHX counter 25.2, Shiga inhibitor 65.7, Pf growth 48h 1.85µM
CCN(c1ccccc1)S(=O)(=O)c1cc(C(=O)NCc2ccco2)ccc1C	Pf growth 96h 13µM, Pf growth 48h 12µM (no result: CHX counter, Shiga inhibitor)
COc1ccc(C2=CC(=O)N(CCC(N)=O)C2)cc1	none (no result: CHX counter, Pf growth 96h, Shiga inhibitor, Pf growth 48h)
Cc1ccc(N=Nc2cc(C)ccc2O)c(C)c1	CHX counter 36, Shiga inhibitor 77
O=C(O)CCCC(=O)N1CC(=O)Nc2ccccc21	HCMV inh inconclusive (no result: Pf growth 96h, Pf growth 48h)
CCOC(=O)Cn1c(S(=O)(=O)Cc2ccc(F)cc2)nc(-c2ccccc2)c1-c1ccccc1	Pf growth 96h 9.3µM, HCMV inh -78, Pf growth 48h 13µM
COc1ccc(S(=O)(=O)N(CC(=O)NCc2ccco2)c2ccccc2OC)cc1	HCMV inh -64.8, Pf growth 48h inconclusive
COCCN(C(=O)COC(=O)c1nc(Cl)ccc1Cl)c1c(N)n(Cc2ccccc2)c(=O)[nH]c1=O	none (no result: CHX counter, Shiga inhibitor)
Cc1ccc(S(=O)(=O)N2CCCCC2)cc1NC(=O)CN1CCCC1c1cccs1 (centres undefined)	none (no result: CHX counter, Pf growth 96h, Shiga inhibitor, Pf growth 48h)
O=C(C[n+]1cc(-c2ccccc2)n2c1CCC2)c1cccs1	Pf growth 96h inconclusive, Pf growth 48h inconclusive
COc1ccc(N2CCN(C(=O)CCCn3c(=O)[nH]c4ccsc4c3=O)CC2)cc1	Pf growth 96h 7.4µM (no result: Pf growth 48h)
CCn1c(=O)cc(SCC(=O)N2CCN(C)CC2)c2ccccc21	Pf growth 96h 0.0657µM (no result: Pf growth 48h)
Cc1ccc(CN2CCN(Cc3ccc4cccc(F)c4n3)CC2CCO)cc1 (centres undefined)	none
Cc1cc2ncn(/N=C/c3cc(Br)ccc3O)c2cc1C	Pf growth 96h inconclusive, Pf growth 48h 1.04µM
O=C(NCC(=O)N1CCN(Cc2ccccc2)CC1)c1ccc(Br)o1	CHX counter 14
O=C(CN1C(=O)CCc2cc(S(=O)(=O)N3CCOCC3)ccc21)NCc1ccc(Cl)cc1	none (no result: CHX counter, Pf growth 96h, Shiga inhibitor, Pf growth 48h)
CCN(c1cc(C)cc(C)c1)S(=O)(=O)c1nnc(NC(=O)C(C)C)s1	Pf growth 96h inconclusive, HCMV inh -77.3, Pf growth 48h inconclusive
Cc1cc2oc(=O)cc(CSc3nnc(C)n3N)c2cc1C(C)C	Pf growth 96h inconclusive, Pf growth 48h inconclusive (no result: HCMV inh)
COc1ccc(NS(=O)(=O)c2cccc(C(=O)N/N=C/c3ccccc3OC)c2)cc1	none (no result: CHX counter, Shiga inhibitor)
Cc1cc(NC(=O)NC(=O)c2ccc(F)cc2F)n[nH]1	CHX counter 19, Pf growth 96h inconclusive, Shiga inhibitor 43
CCOc1ccc(NC(=O)Nc2ccc3c(c2)CCC3)cc1	none

Screening results as filed in PubChem BioAssay.
